In PubChem BioAssay (Tox21):
Results filed as inconclusive are left out. Unmarked numbers belong to inactive results. Calls come from the whole dose curve; as a rule, active = well fitted cell-killing curve with a large enough effect in the repeat runs; inconclusive = weak or mixed curves, or effect the other way; inactive = flat fitted curve, though single readings scatter.

assay: qHTS RealTime-Glo MT Cell Viability Assay in HEK293 cells - 0 hour (AID 1224880); conditions: RealTime-Glo luminescence; series mostly up to 76.8 µM; activity change, negative = cytotoxicity: at the top concentration; note: top concentration of the series differs between compounds; nearly all actives have a fitted effect of over 45% in size
Description: U.S. Tox21 Program National Center for Advancing Translational Sciences [NCATS] NIH Chemical Genomics Center [NCGC] U.S. Environmental Protection Agency [EPA] National Institutes of Environmental Health Sciences [NIEHS] National Toxicology Program [NTP] U.S. Food and Drug Administration [FDA] Tox21 Assay Overview: Measure of cell viability is critical in the cell-base assay. Analysis of cell viability is necessary for the characterization of cell responses to cytotoxic drugs and environmental stress. A RealTime-Glo MT Cell Viability Assay to monitor cell viability in real time of continues cell culture during 40 hours of compound treatment was used to screen Tox21 10K library compounds in Hek293 cells. The RealTime-Glo MT Cell Viability Assay is a nonlytic, homogeneous, bioluminescent method to measure cell viability in real time using a simple, plate-based method. The assay involves adding NanoLuc luciferase and a cell-permeant prosubstrate to cells in culture. Viable cells reduce the proprietary prosubstrate to generate a substrate for NanoLuc luciferase. This substrate diffuses from cells into the surrounding culture medium, where it is rapidly used by the NanoLuc Enzyme to produce a luminescent signal. The signal correlates with the number of viable cells, making the assay well suited for cytotoxicity studies.
Tox21 Assay Protocol Summary: The mixture of Hek293 cell suspension and reagents were dispensed at 600cells/6 ul/well in 1536-well tissue culture treated black solid bottom plates using a Multidrop dispenser. After the assay plates were incubated at a 37 C/5% CO2 incubator for 5 hours, 23 nL of compounds dissolved in DMSO, positive and negative controls was transferred to the assay plate by a pintool work station. The plates were incubated at 37 C for 40 hours. The luminescence intensity were measured at 0h, 8h, 16h, 24h, 32h and 40h time points using ViewLux plate reader during compound treatment.
% is set by controls: 0 for no effect and ±100 for the full control effect.

| Compound | activity change, negative = cytotoxicity |
| --- | --- |
| Oc1ccc2c(c1)OC[C@@H](N1CCC(O)(c3ccc(F)cc3)CC1)[C@H]2O | -2.06% [at 35.3 µM] |
| COc1cc(CCC(C)=O)ccc1O | 7.23% |
| O=S(=O)(c1cccc2cnccc12)N1CCCNCC1 | 2.83% [at 35.3 µM] |
| CC(C)CCCC(C)CCCC(C)CCCCC(C)CCCC(C)CCCC(C)C (stereo not given) | 6.59% [at 35.3 µM] |
| C1=C\CC/C=C\CC/C=C\CC/1 | 6.73% |
| c1cc(CN2CCCCC2)cc(OCCCNc2nc3ccccc3s2)c1 | 17% [at 35.3 µM] |
| CC1=CC(=O)CCC1 | 6.85% |
| CCCC(C)CO (stereo not given) | 7.46% |
| CC(C)N1C(=O)c2ccccc2C1=O | -1.05% |
| OC1OC[C@@H](O)[C@H](O)[C@H]1O (stereo not given in full) | 5.34% |
| COC[C@H](c1ccc(C(F)(F)F)cc1)N1CCN(C2(C)CCN(C(=O)c3c(C)ncnc3C)CC2)C[C@H]1C | -4.35% [at 35.3 µM] |
| CC(C)CCCC(C)NCCC(C)C (stereo not given) | -2.87% [at 35.3 µM] |
| CN1[C@@H]2CC[C@H]1CC(NC(=O)n1c(=O)[nH]c3ccccc31)C2 (stereo not given in full) | 2.73% [at 35.3 µM] |
| OC[C@H]1O[C@@H]2O[C@H]3[C@H](O)[C@@H](O)[C@@H](O[C@H]4[C@H](O)[C@@H](O)[C@@H](O[C@H]5[C@H](O)[C@@H](O)[C@@H](O[C@H]6[C@H](O)[C@@H](O)[C@@H](O[C@H]7[C@H](O)[C@@H](O)[C@@H](O[C@H]8[C@H](O)[C@@H](O)[C@@H](O[C@H]9[C@H](O)[C@@H](O)[C@@H](O[C@H]1[C@H](O)[C@H]2O)O[C@@H]9CO)O[C@@H]8CO)O[C@@H]7CO)O[C@@H]6CO)O[C@@H]5CO)O[C@@H]4CO)O[C@@H]3CO | 1.01% [at 35.3 µM] |
| CC12CCC(CC1=O)C2(C)C (stereo not given) | 2.58% |
| CC(C)=CC(=O)O | 2.61% |
| O=Cc1ccccc1[N+](=O)[O-] | 1.63% |
| CC1=CC(C)C(C=O)C(C)C1 (stereo not given) | -3.66% |
| CSc1nc(NC2CC2)nc(NC(C)(C)C)n1 | 0.298% |
| Cc1nc(-c2ccc(OCC(C)C)c(C#N)c2)sc1C(=O)O | -11.8% [at 35.3 µM] |

| Compound | activity change, negative = cytotoxicity |
| --- | --- |
| C=CCSCC1Nc2cc(Cl)c(S(N)(=O)=O)cc2S(=O)(=O)N1 (stereo not given) | -9.06% [at 35.3 µM] |
| NC(N)=NS(=O)(=O)c1ccc(N)cc1 | -3.46% [at 35.3 µM] |
| C=C(C)C(=O)OCCC(C)OC(=O)C(=C)C (stereo not given) | 12% |
| CCOC(=O)Nc1ccc2c(c1)N(C(=O)CCN1CCOCC1)c1ccccc1S2 | -7.44% [at 35.3 µM] |
| N#CC1(O)CCCCC1 | 5.06% |
| C=C[Si](OC)(OC)OC | 15.8% |
| CC(C)(C)C(=O)/C=C/c1ccc(Cl)cc1 | -0.998% |
| CCCCC=O | 5.42% |
| C1C2OC2C2C1C1CC2C2OC12 (stereo not given) | 22.2% |
| CNc1ncnc2nc[nH]c12 | -13.8% |
| CC(C)COC(=O)c1ccccc1O | 8.41% |
| O=C(O)CCNC(=O)c1ccc(N=Nc2ccc(O)c(C(=O)O)c2)cc1 | -3.17% [at 35.3 µM] |
| Cc1cc(C)c(NC(=O)CN(CC(=O)O)CC(=O)O)c(C)c1Br | 7.69% [at 35.3 µM] |
| CCCCCCCCN(C)CCCCCCCC | -3.03% |
| CCCCCCC(=O)OCC | -1.63% |
| Nc1[nH]c(=O)ncc1F | -2.29% [at 35.3 µM] |
| C(=C(c1ccccc1)c1ccccc1)c1ccccc1 | 22.7% |
| NS(=O)(=O)c1cc(C2(O)NC(=O)c3ccccc32)ccc1Cl (stereo not given) | 2.79% [at 35.3 µM] |
| O=C1CC2(CCCC2)CC(=O)N1 | 3.06% [at 35.3 µM] |
| CCCc1ccccc1O | 5.51% |
